Results on 38 compounds are retold here after PubChem BioAssay (NCI).

About 83,000 compounds went through this panel and 20% of them were active in at least one assay; those are over-represented in the sample as a whole.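 A percent growth of 40 corresponds to 60% growth inhibition; 0 means no net growth; -100 means all cells died. Active threshold: below 10.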 Unmarked numbers belong to inactive results. Active and inactive are the calls of the source.

One assay has as its system A498 renal. The experiment in a line: NCI-60 one-dose screen, 48 h (100 = growth as untreated, 0 = no growth, -100 = all killed). The settings on record: 10 µM unless noted.
As for `O=C(CN1CCOCC1)Nc1ccc2ncnc(Nc3ccc(OCc4cccc(F)c4)c(Cl)c3)c2c1`, the growth was 28%. The same measure, in the same setting: the value for `Clc1cc(Cl)cc(N2N=C(c3cccc(Nc4ccncc4)c3)CC2c2ccccc2)c1` (stereo unspecified) was 103%; that for `C[C@]12CCc3nc(Nc4cccc(O)c4)sc3C1=CC[C@@H]1[C@@H]2CC[C@]2(C)/C(=N\NC(N)=S)CC[C@@H]12` was 97.5%.

With `Cc1c2c(cc[n+]1Cc1ccccc1)c1ccc(OCc3ccccc3)cc1n2Cc1ccccc1`, the growth was -34.5% (active). `O=C(O)CNC(=O)CN1C(=O)c2ccccc2C1=O`: the growth was 104%. With `O=C(Nc1nc2ccc(C(=O)N3CCN(c4ccc(Cl)c(Cl)c4)CC3)cc2s1)c1ccc(NCCc2ccccc2)c([N+](=O)[O-])c1`, the growth was 79.4%. Same read-out and setting: for `COc1ccccc1-c1c(-c2ccc(Cl)cc2)c2cc3c(cc2[nH]c1=O)OCCO3` the value was 86.8%; for `O=S(=O)(NCCNc1nccc(-c2c(-c3ccc(F)c(O)c3)nc3occn23)n1)c1ccccc1`, 103%. On the same count and under the same terms, for `Clc1cc(Cl)cc(N2N=C(c3cccc(Nc4ccncc4)c3)CC2c2ccc(Br)cc2)c1` (stereo unspecified) the value was 88.8%. Regarding `Cn1c(COC(=O)NCCn2ccnc2)nc2c(N3CCOCC3)nc(-c3ccccc3)nc21`, the growth is -24.2% (active). Same read-out and setting: for `Cc1c2c(cc[n+]1Cc1ccc(F)cc1)c1ccc(OCc3cccc(F)c3)cc1n2Cc1cccc(F)c1` the value was -1.04% (active). Same read-out and setting: the value for `CCCOc1nc(SCCC)nc2c1cnn2-c1ccccc1` was 134%.

Regarding `Cc1ccc(/C=C/C(=O)c2ccc(N)cc2)c(C)c1`, the growth is 97.3%. On the same count and under the same terms, for `Cc1cc(C)c(C=O)c(C)c1` the value was 102%. The same measure, in the same setting: the value for `COc1ccc(-c2c(-c3ccccc3)noc2N)cc1OC` was 123%; that for `O=C1c2cccnc2C(=O)c2nc3cc(N4CCN(C5CC5)CC4)ccc3nc21` was -88.1% (active).

With `c1ccc(N2N=C(c3cccc(Nc4ccncc4)c3)CC2c2ccc3c(c2)OCO3)cc1` (stereo unspecified), the growth is 46.1%. In the case of `COc1cc(NCC(C)(O)CN(CC(C)C)CC(C)C)c2nc(C)ccc2c1` (stereo unspecified), the growth is 56.5%. Same read-out and setting: for `C[C@@H]1CN(Cc2ccc(/C=C/c3n[nH]c4ccc5nc(-c6cn[nH]c6C(F)(F)F)c6c(c5c34)CCCC6)cc2)C[C@H](C)O1` the value was 3.16% (active); for `CC1(C)CCCN1CCCN1c2ccccc2Sc2ccc(Cl)cc21`, 61.7%. Turning to `CC1CCN(C(=O)OCc2nc3nc(Cl)nc(N4CCOCC4)c3[nH]2)CC1`, the growth is 42.2%. Same read-out and setting: for `CC1(C)CN(c2cnc(C(=O)Nc3cc(F)cc4cccnc34)cn2)CCN1` the value was 74.3%; for `Cn1c(COC(=O)NCCN2CCOCC2)nc2c(N3CCOCC3)nc(-c3ccccc3)nc21`, 30.7%.

A further assay relates to CCRF-CEM leukemia. The assay is described as above. The settings on record: 10 µM unless noted.
Turning to `CCN(CC)CCCCCCNc1cc(OC)cc2cccnc12`, the growth is -35.6% (active). As for `COc1ccccc1Nc1cc(O)c2c(=O)cc(-c3ccccc3)oc2c1`, the growth was 7.29% (active). On the same count and under the same terms, for `COc1ccc(C(O)c2cc3c(N)c(C(=O)Nc4ccc(Cl)cc4)sc3nc2C)cc1` (stereo unspecified) the value was 8.15% (active). Still for that read-out and setting: the value for `COc1cc(NCC(O)CN(CC(C)C)CC(C)C)c2nc(C)ccc2c1` (stereo unspecified) was 115%; that for `CCCCCCCCCCN=C(N)N=C(N)N` was 35.7%; that for `COc1ccc(C(O)c2cc3c(N)c(C(=O)Nc4cccc(Br)c4C)sc3nc2C)cc1` (stereo unspecified) was 16.4%. Regarding `CCCCCCCCCCCCCCCCCCOc1ccccc1N`, the growth is 11%. The same measure, in the same setting: the value for `CC(=O)O[C@H]1CC[C@@]2(C)[C@@H](CC[C@@H]3[C@@H]2CC[C@@]2(C)[C@H]3CC[C@]2(O)C(C)=O)C1` was 98.9%; that for `CCC1(CC)NC(=O)c2c(c3ccc(Cl)c(Cl)c3n2C)C1C#N` (stereo unspecified) was 19.4%.

Regarding `COc1ccc(C2CC(c3cccc(Nc4ccncc4)c3)=NN2c2cc(Cl)cc(Cl)c2)cc1` (stereo unspecified), the growth is 7.35% (active). Still for that read-out and setting: the value for `CC(=O)Nc1ccc(S(=O)(=O)NC2CCCCC2)cc1` was 96.3%; that for `Clc1ccc(N2N=C(c3cccc(Nc4ccncc4)c3)CC2c2ccccc2)cc1` (stereo unspecified) was 96.3%; that for `CN1C2CCC1CN(c1cnc(C(=O)Nc3cc(F)cc4cccnc34)cn1)C2` was 28.3%. Same read-out and setting: for `C=Cc1cc[n+](CCCCCCCCCCCC)cc1` the value was 87.9%; for `CCCCCCCCCCCCCCCC(=O)OC[C@@]1(O)C[C@@]23CC[C@@H]4C(C)(C)[C@H](O)CC[C@@]4(C)[C@@H]2CC[C@H]1C3`, 100%. As for `O=C(CN1CCOCC1)Nc1ccc2ncnc(Nc3ccc(OCc4cccc(F)c4)c(Cl)c3)c2c1`, the growth was 66.7%. On the same count and under the same terms, for `Clc1cc(Cl)cc(N2N=C(c3cccc(Nc4ccncc4)c3)CC2c2ccccc2)c1` (stereo unspecified) the value was 28.3%; for `C[C@]12CCc3nc(Nc4cccc(O)c4)sc3C1=CC[C@@H]1[C@@H]2CC[C@]2(C)/C(=N\NC(N)=S)CC[C@@H]12`, 1.64% (active).

As for `Cc1c2c(cc[n+]1Cc1ccccc1)c1ccc(OCc3ccccc3)cc1n2Cc1ccccc1`, the growth is -16.2% (active). Still for that read-out and setting: the value for `O=C(O)CNC(=O)CN1C(=O)c2ccccc2C1=O` was 81.1%.

On to `O=C(Nc1nc2ccc(C(=O)N3CCN(c4ccc(Cl)c(Cl)c4)CC3)cc2s1)c1ccc(NCCc2ccccc2)c([N+](=O)[O-])c1`, for which the growth was 93.6%. Same read-out and setting: for `COc1ccccc1-c1c(-c2ccc(Cl)cc2)c2cc3c(cc2[nH]c1=O)OCCO3` the value was 41.7%. Turning to `O=S(=O)(NCCNc1nccc(-c2c(-c3ccc(F)c(O)c3)nc3occn23)n1)c1ccccc1`, the growth is 38.5%. Turning to `Clc1cc(Cl)cc(N2N=C(c3cccc(Nc4ccncc4)c3)CC2c2ccc(Br)cc2)c1` (stereo unspecified), the growth is -12.9% (active). The same measure, in the same setting: for `Cn1c(COC(=O)NCCn2ccnc2)nc2c(N3CCOCC3)nc(-c3ccccc3)nc21` the value was -17.9% (active); for `Cc1c2c(cc[n+]1Cc1ccc(F)cc1)c1ccc(OCc3cccc(F)c3)cc1n2Cc1cccc(F)c1`, -54.2% (active). Same read-out and setting: the value for `CCCOc1nc(SCCC)nc2c1cnn2-c1ccccc1` was 92.9%. Same read-out and setting: the value for `Cc1ccc(/C=C/C(=O)c2ccc(N)cc2)c(C)c1` was -45.3% (active). With `Cc1cc(C)c(C=O)c(C)c1`, the growth is 78.6%. With `COc1ccc(-c2c(-c3ccccc3)noc2N)cc1OC`, the growth is 98.1%.

As to `O=C1c2cccnc2C(=O)c2nc3cc(N4CCN(C5CC5)CC4)ccc3nc21`, the growth is 26.2%.

For `c1ccc(N2N=C(c3cccc(Nc4ccncc4)c3)CC2c2ccc3c(c2)OCO3)cc1` (stereo unspecified), the growth is 1.64% (active).

For the compound `COc1cc(NCC(C)(O)CN(CC(C)C)CC(C)C)c2nc(C)ccc2c1` (stereo unspecified), the growth was 85.4%.

With `C[C@@H]1CN(Cc2ccc(/C=C/c3n[nH]c4ccc5nc(-c6cn[nH]c6C(F)(F)F)c6c(c5c34)CCCC6)cc2)C[C@H](C)O1`, the growth is 15.4%.

Turning to `CC1(C)CCCN1CCCN1c2ccccc2Sc2ccc(Cl)cc21`, the growth was 41.7%. For the compound `CC1CCN(C(=O)OCc2nc3nc(Cl)nc(N4CCOCC4)c3[nH]2)CC1`, the growth was -7.16% (active). Same read-out and setting: for `CC1(C)CN(c2cnc(C(=O)Nc3cc(F)cc4cccnc34)cn2)CCN1` the value was 44.5%; for `Cn1c(COC(=O)NCCN2CCOCC2)nc2c(N3CCOCC3)nc(-c3ccccc3)nc21`, -10.9% (active).
